Sampled rows, rich in hits. Any-hit rate of the full collection: about 1.3%.
TRPV1 agonist: agonists of human vanilloid receptor 1 (TRPV1) | hit rate 0.19% among 320,000 | TRPV1-expressing cells, Fluo-8 calcium influx, agonist mode | Q8NER1 | activation, % at 8.33 µM; in the data active = activation above about 80%; inconclusive = between about 30% and that limit; also: 0% is about no effect
Target sequence (Q8NER1 whole entry, looked up): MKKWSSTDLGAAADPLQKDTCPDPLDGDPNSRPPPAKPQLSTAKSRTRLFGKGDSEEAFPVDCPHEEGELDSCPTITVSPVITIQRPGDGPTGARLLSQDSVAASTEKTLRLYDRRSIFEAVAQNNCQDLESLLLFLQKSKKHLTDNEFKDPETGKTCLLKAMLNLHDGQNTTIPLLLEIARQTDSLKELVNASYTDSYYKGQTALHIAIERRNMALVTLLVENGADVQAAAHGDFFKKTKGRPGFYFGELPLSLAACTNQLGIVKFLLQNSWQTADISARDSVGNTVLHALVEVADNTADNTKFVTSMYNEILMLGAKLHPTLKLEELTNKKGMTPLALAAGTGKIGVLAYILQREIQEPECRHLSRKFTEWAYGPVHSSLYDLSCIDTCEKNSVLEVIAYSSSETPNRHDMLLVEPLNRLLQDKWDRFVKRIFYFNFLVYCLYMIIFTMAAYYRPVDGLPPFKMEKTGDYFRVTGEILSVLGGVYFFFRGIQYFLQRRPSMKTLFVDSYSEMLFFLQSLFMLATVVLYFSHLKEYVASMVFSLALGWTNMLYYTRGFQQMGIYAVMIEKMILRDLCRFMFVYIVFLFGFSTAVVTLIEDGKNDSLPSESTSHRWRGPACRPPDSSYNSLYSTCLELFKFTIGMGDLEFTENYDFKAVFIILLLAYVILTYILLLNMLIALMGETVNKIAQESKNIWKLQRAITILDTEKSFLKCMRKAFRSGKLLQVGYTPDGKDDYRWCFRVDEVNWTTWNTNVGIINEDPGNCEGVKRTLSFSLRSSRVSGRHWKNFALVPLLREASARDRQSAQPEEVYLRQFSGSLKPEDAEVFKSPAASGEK
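TRPV1-expressing cells were cultured overnight at 35.5C and loaded with Fluo-8 calcium dye for 40 to 90 min at room temperature. After a 10 s baseline, compound was added and calcium influx was read kinetically for 3 min (ex 480/em 520 nm).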
KCNH2 3.1 block: KCNH2 3.1 (human) potassium channel inhibition. U2OS KCNH2 3.1, thallium flux FluxOr; hits give low values. activity change, % (tested at about 1.8 µM). hit rate 0.95% among 340,000;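 active = maximum activity change below -70%; inconclusive = maximum activity change from -70% to -50%; inactive = maximum activity change above -50%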;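 also: thallium influx rate constant from kinetic fluorescence after stimulation buffer; % is scaled to controls: 0 for no effect and ±100 for the full control effect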
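Thallium flux via FluxOr fluorescence (Red40 quencher, 45 min loading) in U2OS cells virally expressing the KCNH2 3.1 isoform (1.77 x 10^8 /mL virus, overnight at 37 C). Rate constants from 2-min kinetic reads post-stimulation, normalised to positive and negative controls.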
hERG WT inh: blocks the wildtype human KCNH2 potassium channel; activity change, % at 1.84 µM; hit rate 0.37% among 340,000; U2OS, BacMam KCNH2, thallium flux FluxOr; hits give low values;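 active = maximum activity change below -70%; inconclusive = maximum activity change between -70% and -50%; inactive = maximum activity change above -50%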; also: % is scaled to controls: 0 for no effect and ±100 for the full control effect
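U2OS cells transduced with wild-type KCNH2 virus are loaded with FluxOr dye for 45 min, and thallium flux is measured in kinetic reads before and after stimulation buffer. Rate constants are normalized to DMSO controls.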
TRPV1 PAM: human TRPV1 potentiation; hit rate 0.02% among 320,000; AID 540277; TRPV1-expressing cells, Fluo-8 calcium influx, capsaicin EC20 potentiation; potentiation, % at 8.33 µM; Q8NER1; in the data active = potentiation above about 80%; inconclusive = between about 30% and that limit; also: 0% is about no effect
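TRPV1-expressing cells were cultured overnight at 35.5C and loaded with Fluo-8 calcium dye for 40 to 90 min at room temperature. After a 10 s baseline, compound was added and calcium influx was read kinetically for 3 min (ex 480/em 520 nm).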
MBNL1-CUG inh: MBNL1-poly(CUG) RNA binding inhibition. Q9NR56. hit rate 0.036% among 280,000. AID 2675. TR-FRET MBNL1-His/biotin-(CUG)12 binding, 665/545 ratio. Potency, µM (top dose mostly 57.5 µM), for the others: at the top dose activity change, negative = inhibition, actives largely listed as inhibitors; active = well fitted inhibition curve with a large enough effect in the signal ratio, with a control signal flat, not every such curve was filed as active; inconclusive = small, poorly fitted or top-dose-only effect, or effect the other way, or a change in a side signal; inactive = no such curve, though single readings can be large or run the other way; the % refers to the signal ratio; also: potency is read from the fitted curve at half-maximal effect; % is scaled to controls: 0 for no effect and ±100 for the full control effect
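TR-FRET readout: Ex 340 nm, 665/545 nm emission ratio, normalized to buffer-only (basal) and MBNL1-(CUG)12 controls. Complex of MBNL1-His with Biotin-(CUG)12, compounds 92 nM–58 uM, incubated 60 min at room temperature.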
The depositor's hits bear a star; i = inactive; ? = inconclusive; . = not tested or not shown.

SMILES | TRPV1 agonist | KCNH2 3.1 block | hERG WT inh | TRPV1 PAM | MBNL1-CUG inh
Cc1ccc(N2CCN(C(=O)N3CCOCC3)CC2)c(C)c1 | 83* | ? | 4 | -8 | 6%
COc1ccc(CNC(=O)C2(CC3CC(c4ccccc4)=NO3)CCN(C(=O)Cc3ccc(F)cc3)CC2)cc1 (configuration not stated) | . | -72* | -27 | . | .
Cc1ccc2nc(CCc3nc4ccc(C)cc4[nH]3)[nH]c2c1 | ? | -16 | 18 | -7 | 2%
Cc1nn(-c2ccccc2)c(C)c1C(=O)OC(C)C(=O)NC1CCCCC1 (configuration not stated) | . | 10 | -2 | . | .
Cn1nc(C(=O)Nc2ccccc2N2CCCC2)c2ccccc2c1=O | -10 | -5 | 12 | 0 | 3%
O=c1c2sc3nc(N4CCOCC4)c4c(c3c2ncn1C(c1ccccc1)c1ccccc1)CCCC4 | . | 21 | 0 | . | .
Cc1ccc(S(=O)(=O)N2CCCN(C(C)c3nc4ccccc4c(=O)[nH]3)CC2)cc1 (configuration not stated) | 4 | -1 | -280* | 3 | .
CN(C)CCCNc1ncnc2sc(-c3ccccc3)cc12 | 0 | -89* | 17 | -2 | ?
O=C(Nc1ccncc1)c1ccc(Br)cc1 | 113* | 7 | -14 | -28 | -6%
CCC(C)[C@H](N)c1cn([C@@H](Cc2cc3ccccc3[nH]2)C(=O)N2CCNCC2)nn1 (some centres not stated) | -1 | 42 | -252* | -6 | -2%
O=c1[nH]cnc(O)c1C(c1ccc([N+](=O)[O-])cc1)c1c(O)nc[nH]c1=O | -4 | -181* | -4 | 0 | ?
O=C(c1cc(-c2ccc(Cl)cc2Cl)on1)N1CCOCC1 | 83* | -37 | 11 | -1 | 3%
O=C(c1cc(COc2ccc(F)c(F)c2)on1)N1CCN(C2CCCCC2)C(=O)C1 | 23 | -125* | -6 | -24 | 0%
COc1ccc(-c2cn3c4c(sc3n2)CCCC4)cc1 | 81* | . | -6 | -18 | -1%
CCOC(=O)c1ccccc1NC(=O)COC(=O)C1CCCC1 | -3 | 11 | -104* | 8 | .
C[C@H](CO)N1C[C@H](C)[C@@H](CN(C)S(=O)(=O)c2ccccc2)Oc2c(NC(=O)NC3CCCCC3)cccc2C1=O | . | -166* | -10 | . | .
CC1CC(C)CN(C(=O)CCC(=O)Nc2nnc(C3CCCCC3)s2)C1 (configuration not stated) | 1 | -14 | -6 | 5 | 2%
N=C1/C(=C\c2coc3ccccc3c2=O)C(=O)N=C2SC(c3ccncc3)=NN12 | 91* | -19 | -3 | -18 | ?
O=C1c2cccc3cccc(c23)C(=O)N1CCO | . | -21 | 1 | . | .
COC(=O)c1ccsc1NC(=O)CSc1nnnn1-c1ccccc1SC | -9 | -88* | -22 | 4 | 24%
O=C(O)COn1c(-c2ccccc2)nc2ccc(Cl)cc21 | -2 | 14 | i | 7 | -4%
c1ccc(CCCNc2ncccn2)cc1 | 0 | -97* | -10 | -5 | -18%
CC(C)(C)NC(=O)C(c1ccc(-c2ccccc2)cc1)N(C[C@H]1CC[C@@H]([C@@H]2CC[C@H](CO)O2)O1)C(=O)c1ccc(C(C)(C)C)cc1 (some centres not stated) | . | 2 | 3 | . | .
COc1ccc(CNC(=O)CN2CCN(c3cccc(C)c3C)CC2)cc1 | 80* | 2 | 3 | -5 | -4%
COc1cc2c(cc1OC)CN(C(=O)/C=C/c1ccccc1[N+](=O)[O-])CC2 | 2 | 2 | -19 | -19 | ?
SMILES | TRPV1 agonist | KCNH2 3.1 block | hERG WT inh | TRPV1 PAM | MBNL1-CUG inh
COc1cccc(-c2ccc(NC(=O)C3CCCN(Cc4cnc(C)n4C)C3)cc2)c1 (configuration not stated) | 4 | ? | 26 | -13 | -4%
COc1ccc(S(=O)(=O)N2CCN(CC(=O)Nc3ccccc3OC)CC2)cc1 | 10 | -36 | 1 | ? | -12%
N#CCC(=O)N/N=C/c1ccc(Cl)cc1 | 0 | -73* | 5 | -3 | 1%
C[C@]12c3[nH]c4cc(-c5ccco5)ccc4c3CCN1C(=O)[C@@H](CC(=O)NCc1ccco1)C[C@@H]2C(=O)N1CCOCC1 | . | -6 | -4 | . | .
COc1ccc(CCN(C)c2ncnc3sccc23)cc1OC | 1 | 4 | -84* | 0 | 0%
O=C(Cn1ccc2ccccc2c1=O)NCC(=O)N1CCCCC1 | -2 | -6 | -1 | 11 | 2%
N#Cc1ccc(NC(=O)COC(=O)CCc2nc3ccccc3c(=O)[nH]2)cc1 | 1 | 13 | -3 | -7 | .
COc1ccc(CN2CCN(Cc3cc(=O)oc4cc(C)ccc34)CC2)c(OC)c1OC | 4 | -100* | ? | 2 | -2%
CC(C)Cc1nc(N2CCN(C(=O)C(C)C)CC2)c(C#N)c2c1CCC2 | -1 | 2 | 1 | 0 | 0%
CCCOC(=O)c1cccc(Nc2nc(-c3cccnc3)nc3ccccc23)c1 | -4 | -4 | i | ? | -13%
Cc1ccc(-c2nc(CS(=O)CC(=O)NCCCN3CCN(Cc4ccccc4)CC3)c(C)o2)cc1 (configuration not stated) | 2 | -7 | 14 | 6 | -2%
Cc1ccc(C(C(=O)NC2CCCCC2)N(C(=O)CCCC(=O)Nc2ccccn2)c2ccc3c(c2)OCCO3)cc1 (configuration not stated) | 0 | -12 | -6 | 0 | .
Cc1ccc(NC(=O)c2cc(S(=O)(=O)N3CCOCC3)cs2)cc1 | 81* | -6 | -16 | -9 | -8%
O=[N+]([O-])c1ccc(OCC(O)CN(C2CCCCC2)C2CCCCC2)cc1 (configuration not stated) | 2 | -106* | -70* | -8 | .
COc1cccc(N2CCN(c3nc(C)cc(=O)[nH]3)CC2)c1 | 97* | 12 | -5 | -11 | -1%
COc1cccc(C(=O)NCCCN2CCN(CCCNC(=O)c3cccc(OC)c3)CC2)c1 | -3 | -76* | ? | 1 | -11%
Cc1cccc(NC(=O)CN2C(=O)S/C(=C\c3cc(C)n(C)c3C)C2=O)c1 | 5 | -22 | 1 | -5 | .
C[C@@H]1CN([C@H](C)CO)C(=O)CCCn2nncc2CO[C@@H]1CN(C)C(=O)Nc1cccc2ccccc12 | . | 11 | -77* | . | .
CCC(C(=O)NCCc1ccccc1OC)n1nc(C)c2c(C)n(-c3ccccc3)nc2c1=O (configuration not stated) | 1 | 9 | -21 | 3 | 0%
Cc1ccc(NC(=S)N(CCC(C)C)C(C)c2ccncc2)c(Cl)c1 (configuration not stated) | 7 | 8 | -3 | 12 | 4%
COc1ccccc1/C=C/CN1CCCC(CO)(Cc2cccc(Cl)c2)C1 (configuration not stated) | 12 | -42 | 0 | -4 | -4%
COc1cc(OC)c(-c2c3cc(O)c(=O)cc-3oc3cc(O)c(O)cc23)cc1OC | 104* | -1 | -20 | -13 | ?
COc1ccc(NC(=S)NCCc2c(C)[nH]c3ccc(OC)cc23)cc1 | 4 | . | -9 | 18 | -18%
